Experimental data as given in PubChem BioAssay AID720504 (National Center for Advancing Translational Sciences (NCATS), 2013).
In all, about 360,000 compounds went through this assay and about 10,000 (2.8%) were called active. Inconclusive results (about 4%) are left out. The call rests on the fitted dose curve; in most records, active means well fitted inhibition curve with a large enough effect; inconclusive means small, poorly fitted or top-dose-only effect; inactive means flat fitted curve, though single readings scatter. Shown is part of a subset that was picked to be rich in actives.

What follows are compounds tested against Serine/threonine-protein kinase PLK1 (Homo sapiens) (UniProt P53350) (assay: qHTS for Inhibitors of PLK1-PDB (polo-like kinase 1 - polo-box domain): Primary Screen). Settings: Plk1 PBD binding of FITC phosphopeptide, fluorescence polarization.
Sequence of Serine/threonine-protein kinase PLK1 (Homo sapiens) (P53350 whole entry, looked up, the tested form may be a part): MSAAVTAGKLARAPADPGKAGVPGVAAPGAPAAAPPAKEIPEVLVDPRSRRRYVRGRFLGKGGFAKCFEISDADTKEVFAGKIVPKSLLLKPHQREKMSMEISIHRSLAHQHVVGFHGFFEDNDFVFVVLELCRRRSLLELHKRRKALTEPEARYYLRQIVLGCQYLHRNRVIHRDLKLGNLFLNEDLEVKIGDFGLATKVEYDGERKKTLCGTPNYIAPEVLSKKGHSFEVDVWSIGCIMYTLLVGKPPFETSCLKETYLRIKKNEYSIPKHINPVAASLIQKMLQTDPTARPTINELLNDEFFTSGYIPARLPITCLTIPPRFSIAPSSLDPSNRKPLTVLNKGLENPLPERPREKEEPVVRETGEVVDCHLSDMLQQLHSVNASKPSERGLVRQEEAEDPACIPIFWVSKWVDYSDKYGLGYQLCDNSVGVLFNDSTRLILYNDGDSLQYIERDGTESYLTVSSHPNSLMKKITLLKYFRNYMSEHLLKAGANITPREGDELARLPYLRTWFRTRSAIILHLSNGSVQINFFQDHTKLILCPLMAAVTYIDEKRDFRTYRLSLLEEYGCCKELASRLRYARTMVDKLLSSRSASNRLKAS
Description: The polo-like kinase 1 (Plk1) is a member of a conserved subfamily of serine / threonine protein kinases that plays a pivotal roles in cell proliferation. It has a C-terminal non-catalytic region called the polo-box domain (PBD) that plays a crucial role in the subcellular localization of the Plk1. […] Furthermore, depletion of the overexpressed Plk1 by RNAi efficiently induces apoptotic cell death in cancer and reduces tumor growth in mouse xenograft models. Thus, targeting Plk1 is an appealing strategy for anti-cancer therapy. Therefore, this project aimed to screen the Molecular Libraries Small Molecule Repository (MLSMR) using a novel approach to find inhibitors that target the Plk1 PBD instead of the conventional N-terminal catalytic domain. This project employed a fluorescence polarization (FP) assay using a FITC-conjugated phospho-9-mer (p-9-mer) peptide and purified human Plk1 PBD protein. The identified small molecule inhibitors of Plk1 PBD can then further be developed into useful tools for biomedical and clinical research that complements or replaces current relevant disease therapy. NIH Chemical Genomics Center [NCGC] NIH Molecular Libraries Probe Centers Network [MLPCN] MLPCN Grant: MH100728 Assay Submitter (PI): Kyung Lee, NCI
Four microliter of 25 nM FITC-p-9-mer + 60 nM Plk1 PBD in buffer solution (final concentrations 25 nM and 60 nM respectively) or 4 uL of 25 nM FITC-p-9-mer (final concentration 25 nM) in buffer will be dispensed into a 1,536 Greiner medium-binding black solid plate. Small molecules at final concentrations of 18 nM to 57 uM and positive control phospho-9-mer (sequence: Ac-PPLHSpTAI-NH2) at final concentrations 26 nM to 57 uM and phospho-13-mer (sequence: Ac-[…]pTAI-NH2) at final concentrations of 1 nM to 2.3 uM will be pin-transferred (23 nL) to the plate via a Kalypsys pin-tool robotics equipped with a 1,536-pin array. The reaction plate will be centrifuged for 1 min at 1000 rpm and incubated at room temperature for 10 min. The FITC fluorescence signals will be read using the PerkinElmer ViewLux plate reader at 480 / 20 nm excitation and 540 / 20 nm S and P polarization emission wavelengths. Reagent bottles will be kept submerged into 4 °C recirculating chiller bath and all liquid lines will be covered with aluminum foil to minimize degradation. Library plates will be screened starting from the lowest to the highest concentrations to minimize compound carryover. Vehicle only plates, with DMSO being pin-transferred instead of compound solutions, will be included regularly throughout the screen to record any systematic shifts in assay signal.
Further: nearly all actives have a fitted effect of over 65% in size.
On the % scale 0 is the no-effect control and ±100 the full control effect; potency means the concentration at half of the fitted maximal effect.
Wherever Max response, negative = inhibition is given: series mostly up to about 57 µM.

Potency, active:
Cn1c(=O)c([N+](=O)[O-])c(Oc2ccccc2)c2ccccc21 23.8 µM
O=C1Nc2cc(C(=O)N3CCN(c4ccc(F)cc4)CC3)ccc2NC1CSCc1cccc(F)c1 (stereo not drawn) 29.9 µM
CC(C)(C)c1nnc(NC(=O)C2c3ccccc3Oc3ccccc32)s1 2.67 µM
c1ccc(CSc2nnc(-c3ccco3)c(-c3ccco3)n2)cc1 11.2 µM
COc1ccc(-c2nn(-c3ccccc3)cc2/C=C2/SC(=S)N(CCCC(=O)O)C2=O)c(C)c1 29.9 µM
CCC(C)(C)NC(=O)C(c1cccc(OC)c1OC)N(CC(C)C)C(=O)CCC(=O)Nc1cc(C)on1 (stereo not drawn) 10.6 µM
C=C1c2c(Cl)ccc(O)c2C(O)=C2C(=O)[C@]3(O)C(O)=C(C(N)=O)C(=O)[C@@H](N(C)C)[C@@H]3[C@@H](O)C12 (stereo partly drawn) 23.8 µM
S=c1ccc2ccccc2[nH]1 10.6 µM
COC(=O)c1nc(NC(=O)c2ccccc2)n[nH]1 26.7 µM
O=C1C(Cl)=C(Oc2ccccc2)C(=O)c2ccccc21 1.68 µM
COc1ccc(S(=O)(=O)N(C)C)cc1NC(=O)CSc1ncccn1 15 µM

Max response, negative = inhibition, inactive:
Cc1cc(Nc2ccc(C)c(C)c2)n2ncnc2n1 -12.1%
O=C(Nc1ccc(OCCO)cc1)c1csc([C@H]2C[C@H](O)[C@@H](CO)O2)n1 -5.62%
CCN(CC)CCN(C)C(c1ccnc2ccccc12)c1nnnn1-c1ccc2c(c1)OCCO2 (stereo not drawn) -13.1%
Cc1sc2ccccc2c1CNC[C@H]1O[C@@H](n2ccc(=O)[nH]c2=O)[C@H](O)[C@@H]1O 2.69%
CO[C@@H]1CN(C)C(=O)c2cc(NC(=O)Nc3cc(F)ccc3F)ccc2OC[C@H](C)N(C(=O)c2ccccn2)C[C@@H]1C -4.19%
O=S(=O)(NC1CCCCC1N1CCCCC1)c1ccc(Cl)cc1 (stereo not drawn) 3.73%
CCCNC(=O)C1(C)CCCN(C(=O)c2cccc(OC(C)=O)c2C)C1 (stereo not drawn) 2.94%
CC1(C(=O)NCc2cccc3ccccc23)CCN1Cc1ccc(-c2ccccc2)o1 (stereo not drawn) -8.62%
Cc1ccc(CS(=O)(=O)c2ncc(Cl)c(C(=O)Nc3nnc(C)s3)n2)cc1 -16.3%
N#Cc1c(C(F)(F)F)cc(-c2ccccc2)nc1SCC(=O)N1CCOCC1 -6.59%
COc1ccnc2c1c(=O)n(Cc1cccc(F)c1)c(=O)n2C -8.75%
CCCCCc1c(-c2cccc(Br)c2)ncn1CCc1ccccc1OC -9.6%
C[C@H]1CN([C@@H](C)CO)C(=O)c2cc(-c3cccc(F)c3)cnc2O[C@@H]1CN(C)S(C)(=O)=O -9.21%
COC(=O)[C@]12CCCCC=C1N(Cc1ccc3c(c1)OCO3)C(=O)[C@H](CC(=O)N1CCOCC1)C2 -9.01%
CC(C)(C)NS(=O)(=O)c1ccc(NC(=O)NC2CCCCC2)cc1 -9.85%
O=C(OC1CC2CC1[C@H]1CCCCN1C2=O)N1CCOCC1 (stereo partly drawn) -1.86%
Cc1ccc(S(=O)(=O)N2CC3C(=O)C[C@@H](c4ccccc4Cl)N(S(=O)(=O)c4ccc(C)cc4)C3CC2c2ccccc2)cc1 (stereo partly drawn) 1.78%
O=C(c1ccccc1F)N1CCN(S(=O)(=O)c2ccc(Br)cc2)CC1 -0.788%
CCCCNC(=O)C[C@@H]1C[C@@]2(C(=O)OC)CC(C)(C)CC=C2N(Cc2ccco2)C1=O 0.813%
O=C(Nc1cc(S(=O)(=O)N2CCOCC2)ccc1Cl)c1cc(=O)c2ccccc2o1 1.44%
Cc1noc(C)c1-c1ccc(C(=O)NCc2ccncc2)c2occc12 -3.63%
CCCCNC(=O)C[C@@H]1C[C@@]2(C(=O)OCC)CCC=C2N(Cc2cccc3ccccc23)C1=O -0.117%
COc1cccc(CNS(=O)(=O)c2ccc3c(c2)CC(C)N3C(=O)C2CCC2)c1 (stereo not drawn) -3.29%
CC(C)N1C(=O)c2ccccc2NC(=O)C1C(=O)NCc1cccs1 (stereo not drawn) -1.29%
O=C(CSc1nnc(-c2ccco2)n1-c1ccccc1)NCCc1ccccc1 -10.6%
CCCCN(C=O)c1c(CC)nc2c(OCCC3CCCCC3)cccn12 -1.3%
CC(C)Oc1ccc(CN2CCC2(C)C(=O)NCc2ccc(C(F)(F)F)cc2)cc1 (stereo not drawn) 6.37%
CCCNC(=O)C1(C)CCN(Cc2csc(-c3ccc(Cl)cc3)n2)C1 (stereo not drawn) -6.86%
CCc1cccc(C)c1NC(=O)CSc1nnc(-c2ccco2)n1N -0.459%
O=C(NCc1ccco1)c1cccc(-c2ccc3nncn3c2)c1 6.92%
Cc1cccc(C)c1NC(=O)C(c1ccc(C(F)(F)F)cc1)n1c(=O)c(-c2ccco2)nc2ccccc21 (stereo not drawn) -16.2%
CC(C)c1cccc(-c2csc(C(O)c3ccccc3)n2)c1 (stereo not drawn) -9.83%
Cn1c(=O)[nH]c(=O)c2c1nc(N1CCN(CCO)CC1)n2CCSc1nc2ccccc2s1 -15.4%
O=C(CCNS(=O)(=O)c1ccccc1C(F)(F)F)NCc1ccc2c(c1)OCO2 -4%
Cc1onc(C(=O)NN)c1C(=O)N1CCN(C(c2ccccc2)c2ccccc2)CC1 1.96%
COC(=O)C1(C(=O)OC)C[C@H](c2ccccc2)N(Cc2ccccc2OC)[C@@H]1c1ccccc1 -15.2%
CCc1nc2c(OCc3ccc(F)c(F)c3)cccn2c1N(C)C(=O)c1ccco1 1.07%
COc1ccc(NC(=O)Cn2c(-c3ccc(OC)cc3)cn(-c3ccc(C)cc3)c2=O)cc1 -2.89%
Cc1ccc(CCNC(=O)CN2C(=O)CSc3ccc(S(=O)(=O)N4CCOCC4)cc32)cc1 -9.68%
O=C(c1ccc(CSc2ccccc2)cc1)N1CCCCCC1 -2.73%
Cc1ccc(Cl)c(OCC(=O)N(C)CC(=O)Nc2ccc(N3CCOCC3)cc2)c1 -2.7%
CCCCCCN1CCN(C2CN(Cc3cn(Cc4ccc(F)cc4)nn3)S(=O)(=O)C2)CC1 (stereo not drawn) 3.67%
CCCCc1ccc(S(=O)(=O)NC(=O)C2(C)CCN2C(=O)c2ccccc2)cc1 (stereo not drawn) -13.3%
COCCCNc1ccn2nc(-c3ccc(CC(C)C)cc3)cc2n1 -1.25%
CC(NC(=O)c1ccco1)C(=O)Nc1nc(-c2ccccn2)cs1 (stereo not drawn) -15.6%
CCC(C)CN1C(=O)CSCC1(C)C(=O)NCc1ccccc1 (stereo not drawn) -12.2%
O[C@H]1C[C@H](c2ccc(Cl)cc2)N(Cc2cccs2)C[C@@H]1n1cc(C2CC2)nn1 -4.6%
